Assay results reported in the supplement of paper PMC10849652.
Of roughly 8,800 targets only a part is listed; those with a hit were picked by preference. About 0.5% of all pairs of compound and target were hits.

The targets below were run with COC(=O)N[C@@H](C)CNc1nccc(-c2cn(C(C)C)nc2-c2cc(Cl)cc(NS(C)(=O)=O)c2F)n1 [encorafenib] (assay: log2 fold change, soluble protein after heating vs DMSO (PISA); higher = thermal stabilisation; K562 lysate, 10 uM; active = over 0.2 and 3.5 SD of the protein, either way, in both replicates (recomputed)).
Method in brief: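 Log-two fold change in thermal stability relative to solvent controls is reported from duplicates. For each sample, crude K562 extract from dounce-homogenised pellets in PBS pH 7.4 with 1 mM MgCl2, at 1 mg/mL protein, was treated with 10 μM compound for 30 min. Aliquots heated for 3 min across 48°C-58°C were pooled, brought to 0.5% NP-40 at 4°C and cleared at 21,000xg for 90 min. The supernatant was quantified by TMTpro 16plex LC-MS/MS with channel sums equalised.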

Chain of UniProt Q8NEB9 (Q8NEB9 whole entry, looked up): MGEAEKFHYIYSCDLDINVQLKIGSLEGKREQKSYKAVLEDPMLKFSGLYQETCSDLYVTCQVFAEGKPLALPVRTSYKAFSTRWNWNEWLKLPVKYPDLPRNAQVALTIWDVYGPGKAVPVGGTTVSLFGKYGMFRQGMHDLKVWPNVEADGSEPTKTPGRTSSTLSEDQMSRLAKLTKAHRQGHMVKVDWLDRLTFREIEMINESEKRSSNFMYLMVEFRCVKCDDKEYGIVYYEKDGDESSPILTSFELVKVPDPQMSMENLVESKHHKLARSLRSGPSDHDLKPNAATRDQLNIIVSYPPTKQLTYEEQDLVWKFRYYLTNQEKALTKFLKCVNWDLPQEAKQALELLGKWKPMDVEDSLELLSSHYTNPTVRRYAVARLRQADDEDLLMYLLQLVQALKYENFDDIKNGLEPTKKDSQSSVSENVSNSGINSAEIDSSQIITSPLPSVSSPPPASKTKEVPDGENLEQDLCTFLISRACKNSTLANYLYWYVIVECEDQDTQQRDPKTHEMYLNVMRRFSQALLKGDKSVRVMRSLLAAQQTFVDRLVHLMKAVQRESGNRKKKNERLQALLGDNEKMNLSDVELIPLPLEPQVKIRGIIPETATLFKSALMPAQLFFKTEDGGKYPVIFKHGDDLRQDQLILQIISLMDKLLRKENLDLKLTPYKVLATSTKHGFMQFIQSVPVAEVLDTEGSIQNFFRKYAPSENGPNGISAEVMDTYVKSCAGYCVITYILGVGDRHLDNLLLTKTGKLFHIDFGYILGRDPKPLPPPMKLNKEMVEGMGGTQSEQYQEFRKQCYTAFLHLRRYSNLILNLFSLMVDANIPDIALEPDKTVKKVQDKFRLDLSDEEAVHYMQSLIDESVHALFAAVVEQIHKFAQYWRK
Chain of UniProt Q8TBX8 (Q8TBX8 whole entry, looked up): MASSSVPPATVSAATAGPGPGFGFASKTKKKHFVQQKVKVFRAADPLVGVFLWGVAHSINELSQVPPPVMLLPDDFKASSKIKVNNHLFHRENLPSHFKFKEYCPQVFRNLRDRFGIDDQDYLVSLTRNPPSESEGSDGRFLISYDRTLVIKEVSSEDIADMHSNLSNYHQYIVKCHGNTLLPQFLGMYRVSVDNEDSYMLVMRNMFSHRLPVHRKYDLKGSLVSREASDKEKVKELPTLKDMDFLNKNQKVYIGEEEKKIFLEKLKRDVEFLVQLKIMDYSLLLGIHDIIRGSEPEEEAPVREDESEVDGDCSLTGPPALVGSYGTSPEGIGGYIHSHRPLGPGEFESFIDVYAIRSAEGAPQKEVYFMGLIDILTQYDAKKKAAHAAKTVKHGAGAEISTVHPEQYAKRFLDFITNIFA
Chain of UniProt Q9H3S7 (Q9H3S7 whole entry, looked up): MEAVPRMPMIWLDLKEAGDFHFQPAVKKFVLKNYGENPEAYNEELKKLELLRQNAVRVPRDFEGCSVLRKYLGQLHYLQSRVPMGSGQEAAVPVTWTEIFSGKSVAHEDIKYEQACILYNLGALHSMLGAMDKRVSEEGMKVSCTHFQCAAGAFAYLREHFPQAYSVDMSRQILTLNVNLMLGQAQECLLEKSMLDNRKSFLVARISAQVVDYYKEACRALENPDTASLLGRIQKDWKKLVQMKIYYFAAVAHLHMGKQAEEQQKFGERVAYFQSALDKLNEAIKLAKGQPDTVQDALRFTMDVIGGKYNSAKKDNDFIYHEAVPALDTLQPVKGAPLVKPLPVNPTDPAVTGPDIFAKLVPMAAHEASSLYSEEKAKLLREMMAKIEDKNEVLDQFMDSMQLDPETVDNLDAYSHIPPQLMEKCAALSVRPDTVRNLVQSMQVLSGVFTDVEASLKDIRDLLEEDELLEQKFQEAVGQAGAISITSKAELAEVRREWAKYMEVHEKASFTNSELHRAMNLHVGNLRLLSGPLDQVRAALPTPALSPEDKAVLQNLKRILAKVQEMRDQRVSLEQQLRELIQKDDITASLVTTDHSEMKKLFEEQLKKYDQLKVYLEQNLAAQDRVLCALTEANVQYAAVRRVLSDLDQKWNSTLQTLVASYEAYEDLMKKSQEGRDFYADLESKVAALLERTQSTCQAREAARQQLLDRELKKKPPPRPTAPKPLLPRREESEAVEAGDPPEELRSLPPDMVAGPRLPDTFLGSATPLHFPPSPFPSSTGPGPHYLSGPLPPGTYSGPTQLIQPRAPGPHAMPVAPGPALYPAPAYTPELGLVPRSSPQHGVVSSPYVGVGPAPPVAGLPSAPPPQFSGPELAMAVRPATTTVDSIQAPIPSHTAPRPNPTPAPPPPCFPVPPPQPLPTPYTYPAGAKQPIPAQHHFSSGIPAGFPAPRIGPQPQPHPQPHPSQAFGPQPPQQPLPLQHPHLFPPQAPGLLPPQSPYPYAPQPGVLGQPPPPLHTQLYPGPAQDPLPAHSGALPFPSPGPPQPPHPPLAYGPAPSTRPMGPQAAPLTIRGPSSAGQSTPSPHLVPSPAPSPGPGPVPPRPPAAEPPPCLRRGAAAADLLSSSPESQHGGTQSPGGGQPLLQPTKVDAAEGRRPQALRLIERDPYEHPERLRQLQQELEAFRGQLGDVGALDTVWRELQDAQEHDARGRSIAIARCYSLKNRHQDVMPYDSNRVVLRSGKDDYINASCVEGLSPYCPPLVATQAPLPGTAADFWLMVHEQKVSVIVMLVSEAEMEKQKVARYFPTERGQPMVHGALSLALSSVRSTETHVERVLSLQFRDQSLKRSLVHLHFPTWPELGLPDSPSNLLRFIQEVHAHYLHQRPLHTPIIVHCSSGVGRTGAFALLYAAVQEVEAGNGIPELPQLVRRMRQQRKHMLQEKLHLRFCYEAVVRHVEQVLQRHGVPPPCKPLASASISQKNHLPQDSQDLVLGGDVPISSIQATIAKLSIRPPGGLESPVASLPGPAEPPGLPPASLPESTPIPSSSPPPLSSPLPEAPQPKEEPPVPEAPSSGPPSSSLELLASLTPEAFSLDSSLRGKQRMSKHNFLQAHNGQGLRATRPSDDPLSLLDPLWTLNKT
Chain of UniProt P05771 (P05771 whole entry, looked up): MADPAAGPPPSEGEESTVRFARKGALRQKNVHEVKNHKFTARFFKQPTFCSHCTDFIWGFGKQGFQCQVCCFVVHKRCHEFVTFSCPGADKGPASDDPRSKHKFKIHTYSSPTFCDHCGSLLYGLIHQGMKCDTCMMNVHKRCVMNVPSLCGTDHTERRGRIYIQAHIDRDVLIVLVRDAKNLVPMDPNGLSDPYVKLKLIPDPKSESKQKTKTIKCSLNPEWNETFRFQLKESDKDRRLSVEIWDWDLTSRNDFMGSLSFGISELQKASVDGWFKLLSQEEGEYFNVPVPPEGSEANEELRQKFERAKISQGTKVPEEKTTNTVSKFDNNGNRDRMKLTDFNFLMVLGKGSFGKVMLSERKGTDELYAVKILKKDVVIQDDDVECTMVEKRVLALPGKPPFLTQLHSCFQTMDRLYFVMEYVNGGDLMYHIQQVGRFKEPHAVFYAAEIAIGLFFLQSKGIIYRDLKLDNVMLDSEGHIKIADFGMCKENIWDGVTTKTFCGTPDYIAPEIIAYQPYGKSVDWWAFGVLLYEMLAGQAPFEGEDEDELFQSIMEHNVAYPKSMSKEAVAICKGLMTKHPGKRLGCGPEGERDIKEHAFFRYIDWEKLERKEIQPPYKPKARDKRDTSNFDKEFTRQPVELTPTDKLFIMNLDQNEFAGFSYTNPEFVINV
Chain of UniProt P15735 (P15735 whole entry, looked up): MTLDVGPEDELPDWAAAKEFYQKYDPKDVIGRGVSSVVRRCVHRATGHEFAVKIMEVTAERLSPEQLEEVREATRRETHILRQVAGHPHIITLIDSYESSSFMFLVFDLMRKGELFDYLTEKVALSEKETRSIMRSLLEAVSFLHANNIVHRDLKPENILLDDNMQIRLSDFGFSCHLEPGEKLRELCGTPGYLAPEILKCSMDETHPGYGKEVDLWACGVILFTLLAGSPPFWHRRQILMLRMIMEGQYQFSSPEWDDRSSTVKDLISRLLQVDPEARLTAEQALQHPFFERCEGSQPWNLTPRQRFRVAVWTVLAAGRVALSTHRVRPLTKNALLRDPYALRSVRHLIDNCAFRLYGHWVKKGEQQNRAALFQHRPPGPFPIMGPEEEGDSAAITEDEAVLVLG
Chain of UniProt P07737 (P07737 whole entry, looked up): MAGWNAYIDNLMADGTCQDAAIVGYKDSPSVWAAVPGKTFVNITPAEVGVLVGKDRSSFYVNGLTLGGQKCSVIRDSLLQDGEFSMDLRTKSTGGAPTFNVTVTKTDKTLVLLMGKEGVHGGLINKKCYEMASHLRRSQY
Chain of UniProt P54278 (P54278 whole entry, looked up): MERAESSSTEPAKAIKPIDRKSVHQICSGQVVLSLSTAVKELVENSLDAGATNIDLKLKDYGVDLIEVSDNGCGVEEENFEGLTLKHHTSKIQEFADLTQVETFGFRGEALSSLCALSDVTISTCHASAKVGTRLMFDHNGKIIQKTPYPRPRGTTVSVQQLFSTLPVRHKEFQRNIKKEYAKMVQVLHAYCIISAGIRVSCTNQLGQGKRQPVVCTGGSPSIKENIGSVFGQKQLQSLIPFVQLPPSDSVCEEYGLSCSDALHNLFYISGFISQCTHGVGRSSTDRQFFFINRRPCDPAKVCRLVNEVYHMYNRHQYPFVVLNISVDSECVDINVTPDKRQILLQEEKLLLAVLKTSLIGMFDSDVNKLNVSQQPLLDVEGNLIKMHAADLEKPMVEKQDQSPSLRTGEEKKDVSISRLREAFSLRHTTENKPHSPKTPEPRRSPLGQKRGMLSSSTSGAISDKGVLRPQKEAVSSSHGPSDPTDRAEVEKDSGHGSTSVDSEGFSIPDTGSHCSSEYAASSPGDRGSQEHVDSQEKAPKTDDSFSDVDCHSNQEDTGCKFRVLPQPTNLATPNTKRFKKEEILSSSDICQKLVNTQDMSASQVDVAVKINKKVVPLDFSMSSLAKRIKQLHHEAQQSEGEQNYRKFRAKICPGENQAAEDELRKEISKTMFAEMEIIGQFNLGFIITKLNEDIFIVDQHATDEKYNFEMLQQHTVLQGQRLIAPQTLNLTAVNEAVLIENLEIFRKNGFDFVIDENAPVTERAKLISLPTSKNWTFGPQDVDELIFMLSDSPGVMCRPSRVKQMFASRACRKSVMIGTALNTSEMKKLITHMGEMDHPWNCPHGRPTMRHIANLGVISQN

log2 fold change, inactive:
PUS1 (UniProt Q9Y606) 0
PTPN23 (UniProt Q9H3S7) 0.031
PDCD6IP (UniProt Q8WUM4) -0.1
PMS2 (UniProt P54278) 0.038
PSTPIP2 (UniProt Q9H939) 0.023
PUM1 isoform 3 (UniProt Q14671) 0.008
PICALM (UniProt Q13492) 0.042
PTPN1 (UniProt P18031) -0.003
PPP2R5C isoform 5 (UniProt Q13362) 0.029
POLD3 (UniProt Q15054) 0.021
PIP4K2A (UniProt P48426) 0.141
PDS5A (UniProt Q29RF7) 0.048
PFN1 (UniProt P07737) -0.005
PLXNB2 (UniProt O15031) 0.004
PFAS (UniProt O15067) -0.004
PITRM1 isoform 2 (UniProt Q5JRX3) -0.012
PPP1R8 (UniProt Q12972) 0.028
PLEKHF1 (UniProt Q96S99) -0.025
PRKACB isoform 2 (UniProt P22694) -0.018
PIP4K2C (UniProt Q8TBX8) 0.139
PDPK1 (UniProt O15530) -0.019
PIK3C3 (UniProt Q8NEB9) -0.016
PHOSPHO2 (UniProt Q8TCD6) -0.02
PFKP (UniProt Q01813) -0.041
PHKG2 (UniProt P15735) -0.039
PPCDC (UniProt Q96CD2) -0.082
PDE2A (UniProt O00408) 0.11
PRKCB isoform 2 (UniProt P05771) 0.057
PIP4P2 (UniProt Q8N4L2) 0
PHKA1 (UniProt P46020) 0.004
PIK3R2 (UniProt O00459) 0.009
PSMB9 (UniProt P28065) -0.076
PHACTR4 isoform 2 (UniProt Q8IZ21) -0.01
PI4K2A (UniProt Q9BTU6) 0.022
PDE4DIP isoform 4 (UniProt Q5VU43) 0.006
PDXDC1 (UniProt Q6P996) 0.058
PPIL2 (UniProt Q13356) -0.004
PRRC2A (UniProt P48634) 0.048
PCBP3 (UniProt P57721) -0.006
